Measured values as given in PubChem BioAssay (NCATS).
Inconclusive results are not listed. A call without a number means that no potency is given here. A number with no mark means an inactive call. Active and inactive are the calls of the source. The call rests on the fitted dose curve; in most records, active means well fitted activation curve with a large enough effect; inconclusive means small, poorly fitted or top-dose-only effect; inactive means flat fitted curve, though single readings scatter.

Assay: Primary redox qHTS assay for identification of artifact compounds. (AID 1845223)
Conditions: Amplex Red/HRP redox cycling with DTT, fluorescence; series mostly up to 53.8 µM
How it was run: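 Redox-cycling detection via DTT (250 uM final) oxidation coupled to Amplex Red (25 uM)/HRP (250 mU/mL) in HBSS. 15 min preincubation plus 30 min after DTT, room temperature. Ex/Em 525/598 nm; 4-parameter Hill fit against DMSO and 10 uM DA3003.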

Row | SMILES | Potency | redox activity (% of DA3003)
1 | Nc1c(-c2ccccc2)nc(Cl)c2c(O)n[nH]c(=O)c12 | inactive | –
2 | C/C(=C\C(=O)C(C)C1CCC2C3=C(CCC21C)C1(C)CCC(=O)C(C)(C)C1(O)CC3)C(C)(C)O (centres undefined) | inactive | –
3 | C[C@@H]1C[C@@H](O)[C@@]23CO[C@]2(CO)C[C@@H](O)CC3[C@@]12CC(c1ccoc1)OC2=O (some centres undefined) | inactive | –
4 | Cc1ncc(Cl)cc1NCc1ccc(C(=O)NC(CC2CCCC2)C(=O)NC2CC2)s1 (centres undefined) | inactive | –
5 | CCN=C1N[C@@H]2[C@@H](O)[C@H](O)[C@@H](CO)O[C@@H]2S1 | inactive | –
6 | C=C1C(=O)O[C@@H]2C[C@]3(C)[C@@H](CCC(C)=O)[C@@H]3C[C@H]12 | inactive | –
7 | OC[C@@]1(O)CO[C@H](OC[C@H]2O[C@@H](OC(CCCCc3ccc(O)cc3)CCc3ccc(O)cc3)[C@H](O[C@H]3OC[C@](O)(CO)[C@H]3O)[C@@H](O)[C@@H]2O)[C@@H]1O (some centres undefined) | inactive | –
8 | CC(C)C[C@H](NC(=O)[C@@H]1O[C@H]1C(=O)O)C(=O)NCCCCN=C(N)N | inactive | –
9 | CC1(C)CC[C@]2(C(=O)O[C@@H]3O[C@H](CO)[C@@H](O)[C@H](O)[C@H]3O)CC[C@]3(C)C(=CCC4[C@@]5(C)C[C@@H](O)[C@H](O)[C@@](C)(CO)C5[C@H](O)C[C@]43C)C2[C@@H]1O (some centres undefined) | inactive | –
10 | COc1cc(C(C)=O)ccc1O[C@@H]1O[C@H](CO)[C@@H](O)[C@H](O)[C@H]1O | inactive | –
11 | COc1cc(/C=C/C(=O)O)ccc1O[C@@H]1O[C@H](CO)[C@@H](O)[C@H](O)[C@H]1O[C@@H]1OC[C@](O)(CO)[C@H]1O | inactive | –
12 | C=C(C)[C@@]1(O)C[C@@]2(C)C(=CC1=O)CC[C@@H](O)[C@@H]2C | inactive | –
13 | C[C@@H]1[C@H]2[C@H](O[C@@H]3O[C@H](CO)[C@@H](O)[C@H](O)[C@H]3O)OC=C(C(=O)O)[C@H]2C[C@@H]1OC(=O)/C=C/c1ccc(O)cc1 | inactive | –
14 | CC1C2=CC(=O)OC2(O)CC2C1CCC1C(C)(C)CCC(O)C21C (centres undefined) | inactive | –
15 | C=C1CCc2occ(C)c2[C@H]2[C@H]1[C@@]13O[C@@]1(C[C@@H](C)[C@H]3OC(C)=O)[C@H]1O[C@@]21C | inactive | –
16 | COc1cc(CCCO)ccc1O[C@@H]1O[C@H](CO)[C@@H](O)[C@H](O)[C@H]1O | inactive | –
17 | CC1CCC2C(C(=O)O)=CC3(O)CC(C)(C)CC123 (centres undefined) | inactive | –
18 | C[C@@H]1[C@H](O)[C@@H]2OC(=O)C3=C2[C@H](CCC3)[C@@]12C[C@@H](c1ccoc1)OC2=O | inactive | –
19 | C=C[C@H]1[C@H](O[C@@H]2O[C@H](CO)[C@@H](O)[C@H](O)[C@H]2O)OC=C2C(=O)N3Cc4c([nH]c5ccccc5c4=O)[C@@H]3C[C@H]21 | inactive | –
20 | CC1(C)O[C@H]2CC(=O)OC[C@@]23C1=C(O)C(=O)[C@]1(C)C3CC[C@@]2(C)[C@H](c3ccoc3)OC(=O)[C@H]3O[C@]321 (some centres undefined) | inactive | –

Row | SMILES | Potency | redox activity (% of DA3003)
21 | COc1cc(/C=C/C(=O)O[C@@H]2O[C@H](CO)[C@@H](O)[C@H](O)[C@H]2O)ccc1O | inactive | –
22 | COc1c(O[C@@H]2O[C@H](CO)[C@@H](O)[C@H](O)[C@H]2O)c(CCC(=O)O)cc2ccoc12 | inactive | –
23 | COc1cncc(C#Cc2ccccn2)c1 | inactive | –
24 | C=C1C(OC(C)=O)C(=O)C2C(C)(C)C(O)CCC2(C)C1CC(OC(C)=O)/C(C)=C/COC(C)=O (centres undefined) | inactive | –
25 | CCOC(=O)CSc1nc2c(sc3ccccc32)c(=O)n1CCCN1CCCC1 | inactive | –
26 | CCC(C)/C=C(C)/C=C/C1=CC2=C(Cl)C(=O)C(C)(O)C(=O)C2(O)C(OC)O1 (centres undefined) | inactive | –
27 | O=C(/C=C/c1ccc(O)c(O)c1)O[C@H]1[C@H](OC2CCCCC2O)O[C@H](CO)[C@@H](O)[C@@H]1O (some centres undefined) | inactive | –
28 | CC1(C)CC[C@]2(C(=O)O)CC[C@]3(C)C(=CCC4[C@@]5(C)C(=O)C[C@H](O)[C@@](C)(CO)C5CC[C@]43C)[C@@H]2C1 (some centres undefined) | inactive | –
29 | CC1=C[C@H]2[C@@H](CC1=O)[C@H](C)C[C@H](O)[C@H]2C(C)C | inactive | –
30 | Cc1ccc(Nc2nnc(-c3ccc([N+](=O)[O-])cc3)o2)cc1Cl | inactive | –
31 | C[C@H](O)C(O)(C(=O)OCc1ccccc1NC(=O)CCC(N)C(=O)O)[C@H](C)O (some centres undefined) | inactive | –
32 | CCC(C)C(C(=O)O)N1Cc2c(OCC=C(C)C)c(C)c(OC)c(C(=O)O)c2C1=O (centres undefined) | inactive | –
33 | NC(=O)[C@H](Cc1ccccc1)NC(=O)[C@H](CCCN=C(N)N)NC(=O)C12CC3CC(CC(C3)C1)C2 | – | -2.26% [at 11.5 µM]
34 | COC(=O)[C@H](O)[C@H]1C(C)(C)[C@H](OC(C)=O)[C@@]2(O)C(=O)[C@]1(C)C1CC[C@]3(C)C(CC(=O)O[C@H]3c3ccoc3)[C@]13O[C@@H]32 (some centres undefined) | inactive | –
35 | C/C=C(\C)C(=O)O[C@H]1C=CC(=O)O[C@H]1/C=C/[C@H](O)[C@@H](C)O | inactive | –
36 | CC1(C)CC[C@]2(C(=O)O[C@@H]3O[C@H](CO)[C@@H](O)[C@H](O)[C@H]3O)[C@H](O)C[C@]3(C)C(=CCC4[C@@]5(C)CC[C@H](O[C@@H]6OC[C@@H](O)[C@H](O)[C@H]6O)[C@@](C)(C(=O)O)C5CC[C@]43C)[C@@H]2C1 (some centres undefined) | inactive | –
37 | CCCCS(=O)(=O)NC(Cc1ccc(OCCCCC2CCNCC2)cc1)C(=O)O (centres undefined) | inactive | –
38 | Cc1cn(-c2cc(NC(=O)c3ccc(C)c(Nc4nccc(-c5cnccn5)n4)c3)cc(C(F)(F)F)c2)cn1 | inactive | –
39 | Cc1occc(=O)c1O[C@@H]1O[C@H](COC(=O)CC(C)(O)CC(=O)O)[C@@H](O)[C@H](O)[C@H]1O (some centres undefined) | inactive | –
